# How the values were obtained:
# Test in all cases: DAPPL (digital affinity profiling via proximity ligation, sequencing); 10 mM Tris-HCl pH 7.5, 50 mM NaCl, 1 mM DTT, 4% glycerol, room temperature, 30 min; GST-TFs on glutathione beads, 16-mer random dsDNA library, 0.1% formaldehyde crosslink after washing; high values mean tight binding
# [1] = target: T1, FLI1 (Homo sapiens, UniProt Q01543 1-452); details: protein: recombinant; tags: N-terminal GST; dsDNA, one strand shown
# T1 sequence: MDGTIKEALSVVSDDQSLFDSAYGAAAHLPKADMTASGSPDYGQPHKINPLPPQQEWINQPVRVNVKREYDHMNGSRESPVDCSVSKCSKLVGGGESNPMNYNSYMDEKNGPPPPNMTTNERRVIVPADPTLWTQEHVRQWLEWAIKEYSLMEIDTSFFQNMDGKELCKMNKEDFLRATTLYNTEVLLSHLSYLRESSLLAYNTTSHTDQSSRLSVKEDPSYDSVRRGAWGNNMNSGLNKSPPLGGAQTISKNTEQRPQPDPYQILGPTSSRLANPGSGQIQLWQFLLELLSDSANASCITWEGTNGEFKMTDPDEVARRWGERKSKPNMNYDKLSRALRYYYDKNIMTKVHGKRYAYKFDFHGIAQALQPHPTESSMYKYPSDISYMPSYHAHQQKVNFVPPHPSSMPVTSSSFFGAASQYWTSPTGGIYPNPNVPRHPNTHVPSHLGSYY
# In short: (§1)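 Human transcription factors fused to GST were expressed in yeast, captured on glutathione beads, given DNA barcodes and pooled with a GST-only negative control. Pools were incubated with 200 nmole of a 16-mer random double-stranded DNA library in Tris/NaCl/DTT/glycerol buffer at room temperature for 30 min. They were then washed, crosslinked with 0.1% formaldehyde, proximity-ligated (BsaI/T4 ligase, 1 h, 37 °C), PCR-amplified and sequenced on an Illumina NextSeq500. Binding signal is each 6-mer's read frequency for a factor divided by its frequency for the GST control.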
# [2] = target: T2, ELK1 (Homo sapiens, UniProt P19419 1-428); details: protein: recombinant; tags: N-terminal GST; dsDNA, one strand shown
# T2 sequence: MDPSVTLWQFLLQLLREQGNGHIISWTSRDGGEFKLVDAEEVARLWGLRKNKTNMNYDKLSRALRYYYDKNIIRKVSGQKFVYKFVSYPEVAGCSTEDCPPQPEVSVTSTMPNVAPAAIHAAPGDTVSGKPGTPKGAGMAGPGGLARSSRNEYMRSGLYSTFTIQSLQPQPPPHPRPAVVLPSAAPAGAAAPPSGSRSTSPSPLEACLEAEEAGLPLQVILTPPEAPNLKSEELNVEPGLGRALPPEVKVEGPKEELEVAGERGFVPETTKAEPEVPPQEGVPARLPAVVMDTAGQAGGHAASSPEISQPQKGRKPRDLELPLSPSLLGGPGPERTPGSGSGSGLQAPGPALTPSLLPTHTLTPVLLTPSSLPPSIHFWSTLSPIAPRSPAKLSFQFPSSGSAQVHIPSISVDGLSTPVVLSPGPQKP
# In short: as §1
# [3] = target: T3, GABPA (Homo sapiens, UniProt Q06546 1-454); details: protein: recombinant; tags: N-terminal GST; dsDNA, one strand shown
# T3 sequence: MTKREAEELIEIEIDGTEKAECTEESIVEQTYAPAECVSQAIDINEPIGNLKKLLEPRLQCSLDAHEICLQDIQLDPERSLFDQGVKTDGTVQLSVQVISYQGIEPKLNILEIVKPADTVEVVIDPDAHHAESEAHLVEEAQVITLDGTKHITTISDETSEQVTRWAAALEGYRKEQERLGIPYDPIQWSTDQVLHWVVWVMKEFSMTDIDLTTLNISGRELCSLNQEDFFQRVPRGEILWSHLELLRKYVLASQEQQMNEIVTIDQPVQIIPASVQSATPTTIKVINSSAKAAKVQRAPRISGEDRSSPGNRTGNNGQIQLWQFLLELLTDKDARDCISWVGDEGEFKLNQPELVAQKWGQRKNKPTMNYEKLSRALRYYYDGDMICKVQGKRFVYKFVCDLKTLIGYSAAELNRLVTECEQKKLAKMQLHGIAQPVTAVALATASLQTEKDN
# In short: as §1
# [4] = target: T4, ERG (Homo sapiens, UniProt P11308 1-479); details: protein: recombinant; tags: N-terminal GST; dsDNA, one strand shown
# T4 sequence: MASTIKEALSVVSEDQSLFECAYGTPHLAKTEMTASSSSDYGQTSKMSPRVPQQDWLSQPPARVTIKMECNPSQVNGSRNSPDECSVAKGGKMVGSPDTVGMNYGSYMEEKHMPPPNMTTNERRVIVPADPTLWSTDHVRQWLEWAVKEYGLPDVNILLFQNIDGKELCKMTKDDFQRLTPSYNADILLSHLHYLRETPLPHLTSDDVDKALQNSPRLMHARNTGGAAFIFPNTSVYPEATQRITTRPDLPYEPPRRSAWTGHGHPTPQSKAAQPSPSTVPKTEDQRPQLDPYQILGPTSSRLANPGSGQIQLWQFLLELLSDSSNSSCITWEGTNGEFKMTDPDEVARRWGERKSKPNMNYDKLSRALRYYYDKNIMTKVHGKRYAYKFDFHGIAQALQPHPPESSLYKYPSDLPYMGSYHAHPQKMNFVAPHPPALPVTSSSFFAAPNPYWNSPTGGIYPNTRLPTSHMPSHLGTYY
# In short: as §1
# [5] = target: ELF1 (Homo sapiens, UniProt P32519 1-619); details: protein: recombinant; tags: N-terminal GST; dsDNA, one strand shown
# Chain of ELF1 (P32519 whole entry): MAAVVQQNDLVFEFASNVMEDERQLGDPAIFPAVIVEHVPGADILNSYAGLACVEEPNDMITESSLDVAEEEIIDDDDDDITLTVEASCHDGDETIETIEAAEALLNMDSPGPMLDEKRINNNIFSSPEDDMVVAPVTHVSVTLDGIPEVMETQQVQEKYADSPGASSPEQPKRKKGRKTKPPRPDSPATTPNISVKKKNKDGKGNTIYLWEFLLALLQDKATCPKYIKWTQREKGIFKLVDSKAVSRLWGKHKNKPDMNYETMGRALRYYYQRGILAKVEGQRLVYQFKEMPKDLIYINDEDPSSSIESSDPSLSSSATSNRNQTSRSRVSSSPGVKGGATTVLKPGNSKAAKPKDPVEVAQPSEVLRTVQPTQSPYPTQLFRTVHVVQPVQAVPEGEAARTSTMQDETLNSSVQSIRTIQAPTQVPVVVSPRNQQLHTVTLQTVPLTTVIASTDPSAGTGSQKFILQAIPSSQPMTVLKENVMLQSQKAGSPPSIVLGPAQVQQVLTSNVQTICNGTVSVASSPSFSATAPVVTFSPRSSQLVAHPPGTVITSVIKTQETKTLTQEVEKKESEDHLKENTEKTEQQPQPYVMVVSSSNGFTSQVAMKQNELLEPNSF
# In short: as §1
# [6] = target: T5, EHF (Homo sapiens, UniProt Q9NZC4 1-300); details: protein: recombinant; tags: N-terminal GST; dsDNA, one strand shown
# T5 sequence: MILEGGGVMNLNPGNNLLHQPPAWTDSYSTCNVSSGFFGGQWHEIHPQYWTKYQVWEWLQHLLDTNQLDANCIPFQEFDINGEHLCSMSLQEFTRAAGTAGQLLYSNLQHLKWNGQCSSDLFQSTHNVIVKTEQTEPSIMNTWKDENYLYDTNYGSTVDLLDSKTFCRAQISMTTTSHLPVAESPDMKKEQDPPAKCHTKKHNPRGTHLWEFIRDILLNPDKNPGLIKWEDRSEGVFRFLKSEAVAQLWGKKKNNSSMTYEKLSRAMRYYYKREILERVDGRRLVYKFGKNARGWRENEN
# In short: as §1
# [7] = target: SPI1 (Homo sapiens, UniProt P17947 1-270); details: protein: recombinant; tags: N-terminal GST; dsDNA, one strand shown
# In short: as §1
# [8] = target: SPIB (Homo sapiens, UniProt Q01892 1-262); details: protein: recombinant; tags: N-terminal GST; dsDNA, one strand shown
# Chain of SPIB (Q01892 whole entry): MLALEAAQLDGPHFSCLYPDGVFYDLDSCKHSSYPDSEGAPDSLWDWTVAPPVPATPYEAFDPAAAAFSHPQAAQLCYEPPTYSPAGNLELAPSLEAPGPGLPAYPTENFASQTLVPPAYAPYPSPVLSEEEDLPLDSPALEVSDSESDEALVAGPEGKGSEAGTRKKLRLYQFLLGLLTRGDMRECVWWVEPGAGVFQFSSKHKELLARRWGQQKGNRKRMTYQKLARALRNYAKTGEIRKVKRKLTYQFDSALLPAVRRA
# In short: as §1
# [9] = target: T6, ELK3 (Homo sapiens, UniProt P41970 1-407); details: protein: recombinant; tags: N-terminal GST; dsDNA, one strand shown
# T6 sequence: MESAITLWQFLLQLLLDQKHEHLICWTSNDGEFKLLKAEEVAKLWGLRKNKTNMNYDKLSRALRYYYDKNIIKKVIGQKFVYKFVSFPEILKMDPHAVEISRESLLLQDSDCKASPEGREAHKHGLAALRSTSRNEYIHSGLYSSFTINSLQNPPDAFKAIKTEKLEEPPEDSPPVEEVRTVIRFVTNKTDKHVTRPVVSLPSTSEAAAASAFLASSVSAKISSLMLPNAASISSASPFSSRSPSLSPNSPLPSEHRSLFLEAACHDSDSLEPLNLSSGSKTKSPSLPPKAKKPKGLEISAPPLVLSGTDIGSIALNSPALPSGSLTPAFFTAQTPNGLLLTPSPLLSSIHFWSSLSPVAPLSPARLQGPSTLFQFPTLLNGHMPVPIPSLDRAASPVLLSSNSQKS
# In short: as §1
# [10] = target: T7, FEV (Homo sapiens, UniProt Q99581 1-238); details: protein: recombinant; tags: N-terminal GST; dsDNA, one strand shown
# T7 sequence: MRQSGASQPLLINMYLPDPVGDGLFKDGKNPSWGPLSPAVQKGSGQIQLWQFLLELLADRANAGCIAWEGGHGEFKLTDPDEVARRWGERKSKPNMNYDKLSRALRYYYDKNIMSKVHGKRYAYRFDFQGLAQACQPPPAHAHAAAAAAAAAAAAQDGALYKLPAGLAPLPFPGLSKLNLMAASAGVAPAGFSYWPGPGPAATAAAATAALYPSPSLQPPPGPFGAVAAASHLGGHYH
# In short: as §1
# [11] = target: ETV5 (Homo sapiens, UniProt P41161 1-510); details: protein: recombinant; tags: N-terminal GST; dsDNA, one strand shown
# Chain of ETV5 (P41161 whole entry): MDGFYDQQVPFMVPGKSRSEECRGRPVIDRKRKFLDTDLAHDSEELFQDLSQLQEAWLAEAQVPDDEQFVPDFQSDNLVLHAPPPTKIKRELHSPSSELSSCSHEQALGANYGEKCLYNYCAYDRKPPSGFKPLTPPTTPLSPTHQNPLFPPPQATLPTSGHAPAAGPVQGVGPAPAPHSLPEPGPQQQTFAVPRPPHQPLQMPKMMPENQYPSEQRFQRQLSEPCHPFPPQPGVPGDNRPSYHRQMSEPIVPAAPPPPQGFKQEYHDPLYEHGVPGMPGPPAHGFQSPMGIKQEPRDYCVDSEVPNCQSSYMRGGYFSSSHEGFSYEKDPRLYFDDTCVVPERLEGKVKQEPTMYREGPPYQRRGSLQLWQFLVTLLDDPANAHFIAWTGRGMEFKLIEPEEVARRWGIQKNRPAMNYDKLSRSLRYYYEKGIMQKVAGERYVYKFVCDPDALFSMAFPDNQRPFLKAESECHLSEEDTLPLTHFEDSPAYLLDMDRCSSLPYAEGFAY
# In short: as §1
# [12] = target: HSF1 (Homo sapiens, UniProt Q00613 1-529); details: protein: recombinant; tags: N-terminal GST; chain copies: 3; dsDNA, one strand shown
# Chain of HSF1 (Q00613 whole entry): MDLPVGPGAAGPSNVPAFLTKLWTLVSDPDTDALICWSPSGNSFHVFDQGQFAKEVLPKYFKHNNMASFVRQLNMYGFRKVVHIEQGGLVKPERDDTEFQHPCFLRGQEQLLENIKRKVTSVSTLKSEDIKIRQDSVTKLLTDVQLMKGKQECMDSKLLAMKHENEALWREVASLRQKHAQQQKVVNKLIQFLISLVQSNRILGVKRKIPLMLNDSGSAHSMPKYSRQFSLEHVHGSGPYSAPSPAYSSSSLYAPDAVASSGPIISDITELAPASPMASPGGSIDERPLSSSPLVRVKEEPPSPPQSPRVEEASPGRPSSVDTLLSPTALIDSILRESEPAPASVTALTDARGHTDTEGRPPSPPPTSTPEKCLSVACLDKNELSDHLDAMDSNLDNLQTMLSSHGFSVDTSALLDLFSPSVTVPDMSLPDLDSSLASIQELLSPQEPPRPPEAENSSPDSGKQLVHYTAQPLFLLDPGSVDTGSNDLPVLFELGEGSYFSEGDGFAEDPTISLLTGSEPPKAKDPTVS
# In short: as §1
# [13] = target: T8, SPIC (Homo sapiens, UniProt Q8N5J4 1-248); details: protein: recombinant; tags: N-terminal GST; dsDNA, one strand shown
# T8 sequence: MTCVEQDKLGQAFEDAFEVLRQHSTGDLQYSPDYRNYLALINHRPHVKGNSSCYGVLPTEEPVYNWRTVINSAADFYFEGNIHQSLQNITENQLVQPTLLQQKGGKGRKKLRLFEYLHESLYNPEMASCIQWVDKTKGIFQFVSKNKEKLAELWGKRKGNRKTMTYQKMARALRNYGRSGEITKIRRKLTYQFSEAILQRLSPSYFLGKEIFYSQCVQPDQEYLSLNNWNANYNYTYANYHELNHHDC
# In short: as §1
# [14] = target: ELF4 (Homo sapiens, UniProt Q99607 1-663); details: protein: recombinant; tags: N-terminal GST; dsDNA, one strand shown
# Chain of ELF4 (Q99607 whole entry): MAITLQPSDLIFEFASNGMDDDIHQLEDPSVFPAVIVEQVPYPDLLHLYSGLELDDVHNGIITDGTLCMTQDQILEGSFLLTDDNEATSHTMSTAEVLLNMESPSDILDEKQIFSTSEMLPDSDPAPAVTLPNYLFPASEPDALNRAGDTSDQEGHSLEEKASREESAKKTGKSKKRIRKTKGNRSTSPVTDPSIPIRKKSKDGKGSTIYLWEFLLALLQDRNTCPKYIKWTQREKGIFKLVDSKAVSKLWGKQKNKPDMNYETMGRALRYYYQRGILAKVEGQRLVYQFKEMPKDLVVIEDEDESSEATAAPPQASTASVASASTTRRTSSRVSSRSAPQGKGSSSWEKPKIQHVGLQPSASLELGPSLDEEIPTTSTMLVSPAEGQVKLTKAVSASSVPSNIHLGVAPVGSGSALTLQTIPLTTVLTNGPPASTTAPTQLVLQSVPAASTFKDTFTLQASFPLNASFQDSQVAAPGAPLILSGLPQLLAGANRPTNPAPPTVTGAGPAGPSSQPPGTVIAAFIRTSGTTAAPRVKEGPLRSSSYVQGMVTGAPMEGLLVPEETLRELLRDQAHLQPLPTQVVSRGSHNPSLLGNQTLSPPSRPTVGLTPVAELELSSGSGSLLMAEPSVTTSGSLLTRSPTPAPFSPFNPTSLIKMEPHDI
# In short: as §1
# [15] = target: T9, ELK4 (Homo sapiens, UniProt P28324-2 1-405); details: protein: recombinant; tags: N-terminal GST; dsDNA, one strand shown
# T9 sequence: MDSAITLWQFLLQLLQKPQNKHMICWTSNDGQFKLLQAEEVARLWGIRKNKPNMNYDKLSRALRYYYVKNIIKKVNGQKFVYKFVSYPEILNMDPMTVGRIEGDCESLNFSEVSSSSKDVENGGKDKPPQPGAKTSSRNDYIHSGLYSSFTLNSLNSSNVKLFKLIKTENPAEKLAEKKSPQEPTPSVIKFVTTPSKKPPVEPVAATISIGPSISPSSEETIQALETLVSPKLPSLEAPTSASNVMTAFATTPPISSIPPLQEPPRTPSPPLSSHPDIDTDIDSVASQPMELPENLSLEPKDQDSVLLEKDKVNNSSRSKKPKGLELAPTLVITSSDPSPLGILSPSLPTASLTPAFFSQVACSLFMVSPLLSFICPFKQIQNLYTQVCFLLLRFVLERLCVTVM
# In short: as §1
# [16] = target: T10, ETV2 (Homo sapiens, UniProt O00321 1-342); details: protein: recombinant; tags: N-terminal GST; dsDNA, one strand shown
# T10 sequence: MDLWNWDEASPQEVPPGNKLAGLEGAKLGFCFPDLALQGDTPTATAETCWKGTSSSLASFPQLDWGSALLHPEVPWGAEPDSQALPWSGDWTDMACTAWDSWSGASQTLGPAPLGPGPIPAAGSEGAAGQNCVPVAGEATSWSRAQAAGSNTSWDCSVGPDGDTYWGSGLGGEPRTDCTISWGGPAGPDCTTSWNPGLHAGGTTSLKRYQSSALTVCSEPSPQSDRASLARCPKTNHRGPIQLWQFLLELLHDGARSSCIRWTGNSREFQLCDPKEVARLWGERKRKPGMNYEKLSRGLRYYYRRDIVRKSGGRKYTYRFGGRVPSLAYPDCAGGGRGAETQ
# In short: as §1
# [17] = target: T11, ELF3 (Homo sapiens, UniProt P78545 1-371); details: protein: recombinant; tags: N-terminal GST; dsDNA, one strand shown
# T11 sequence: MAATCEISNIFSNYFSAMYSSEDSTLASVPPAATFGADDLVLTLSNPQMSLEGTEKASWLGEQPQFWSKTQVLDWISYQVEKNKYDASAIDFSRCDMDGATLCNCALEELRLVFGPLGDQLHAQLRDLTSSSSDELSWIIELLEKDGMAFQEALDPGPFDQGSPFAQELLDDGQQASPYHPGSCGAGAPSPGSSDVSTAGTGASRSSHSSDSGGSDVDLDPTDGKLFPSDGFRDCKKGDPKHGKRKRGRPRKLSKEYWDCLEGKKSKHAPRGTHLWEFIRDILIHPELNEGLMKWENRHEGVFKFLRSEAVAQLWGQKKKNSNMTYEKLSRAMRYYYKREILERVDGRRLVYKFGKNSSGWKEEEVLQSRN
# In short: as §1
# [18] = target: CRX (Homo sapiens, UniProt O43186 1-299); details: protein: recombinant; tags: N-terminal GST; dsDNA, one strand shown
# Chain of CRX (O43186 whole entry): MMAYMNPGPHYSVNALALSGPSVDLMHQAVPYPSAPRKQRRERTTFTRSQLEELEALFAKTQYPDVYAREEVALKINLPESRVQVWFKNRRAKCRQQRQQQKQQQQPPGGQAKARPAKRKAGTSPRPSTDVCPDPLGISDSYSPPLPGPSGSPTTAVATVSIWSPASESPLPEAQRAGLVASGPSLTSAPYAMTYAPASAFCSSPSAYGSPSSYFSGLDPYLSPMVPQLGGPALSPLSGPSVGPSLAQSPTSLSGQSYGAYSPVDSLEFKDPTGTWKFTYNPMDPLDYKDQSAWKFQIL
# In short: as §1
# [19] = target: ETV1 (Homo sapiens, UniProt P50549 1-477); details: protein: recombinant; tags: N-terminal GST; dsDNA, one strand shown
# Chain of ETV1 (P50549 whole entry): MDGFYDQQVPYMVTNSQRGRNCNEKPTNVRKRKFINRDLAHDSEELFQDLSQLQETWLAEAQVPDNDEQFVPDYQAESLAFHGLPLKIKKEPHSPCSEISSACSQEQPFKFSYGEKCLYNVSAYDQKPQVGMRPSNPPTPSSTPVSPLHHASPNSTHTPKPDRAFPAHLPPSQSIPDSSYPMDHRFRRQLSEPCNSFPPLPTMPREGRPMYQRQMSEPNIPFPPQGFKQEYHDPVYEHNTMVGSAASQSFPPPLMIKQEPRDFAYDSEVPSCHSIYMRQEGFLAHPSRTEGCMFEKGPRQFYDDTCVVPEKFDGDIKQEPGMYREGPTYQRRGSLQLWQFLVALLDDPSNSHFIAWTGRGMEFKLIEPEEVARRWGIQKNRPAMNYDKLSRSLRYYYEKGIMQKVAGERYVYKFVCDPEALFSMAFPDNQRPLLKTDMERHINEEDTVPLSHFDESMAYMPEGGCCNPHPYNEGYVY
# In short: as §1
sequence,measurement,setting,value
TTTTAT,binding signal,[1],"1.4 fold enrichment (6-mer frequency, TF over GST control)"
same,binding signal,[2],"1.16 fold enrichment (6-mer frequency, TF over GST control)"
same,binding signal,[3],"1.42 fold enrichment (6-mer frequency, TF over GST control)"
same,binding signal,[4],"1.3 fold enrichment (6-mer frequency, TF over GST control)"
same,binding signal,[5],"1.17 fold enrichment (6-mer frequency, TF over GST control)"
same,binding signal,[6],"1.44 fold enrichment (6-mer frequency, TF over GST control)"
same,binding signal,[7],"1.44 fold enrichment (6-mer frequency, TF over GST control)"
same,binding signal,[8],"1.37 fold enrichment (6-mer frequency, TF over GST control)"
same,binding signal,[9],"1.34 fold enrichment (6-mer frequency, TF over GST control)"
same,binding signal,[10],"1.32 fold enrichment (6-mer frequency, TF over GST control)"
same,binding signal,[11],"1.26 fold enrichment (6-mer frequency, TF over GST control)"
same,binding signal,[12],"1.46 fold enrichment (6-mer frequency, TF over GST control)"
same,binding signal,[13],"1.39 fold enrichment (6-mer frequency, TF over GST control)"
same,binding signal,[14],"1.4 fold enrichment (6-mer frequency, TF over GST control)"
same,binding signal,[15],"1.26 fold enrichment (6-mer frequency, TF over GST control)"
same,binding signal,[16],"1.36 fold enrichment (6-mer frequency, TF over GST control)"
same,binding signal,[17],"1.32 fold enrichment (6-mer frequency, TF over GST control)"
same,binding signal,[18],"1.77 fold enrichment (6-mer frequency, TF over GST control)"
same,binding signal,[19],"1.3 fold enrichment (6-mer frequency, TF over GST control)"
